This note sets out measurements from PubChem BioAssay (Tox21).

Where “and” joins values, the source holds several entries; their conditions need not be identical. Equal values may be shown once. Results filed as inconclusive are left out. A call without a number means that no potency is given here. Calls of active or inactive are those of the source. The call rests on the fitted dose curve; in most records, active means well fitted inhibition curve with a large enough effect in the repeat runs; inconclusive means weak or mixed curves; inactive means no such curve, though single readings can be large or run the other way.
Potency means the concentration at half of the fitted maximal effect.

This test in a line: qHTS assay to identify small molecule antagonists of the thyroid receptor (TR) signaling pathway (AID 743065). Further: nearly all actives have a fitted effect of over 55% in size. The following applies: GH3.TRE-Luc, T3-stimulated luciferase inhibition, 23.5 h; series mostly up to 70.3 µM. The text has this: U.S. Tox21 Program National Center for Advancing Translational Sciences [NCATS] NIH Chemical Genomics Center [NCGC] U.S. Environmental Protection Agency [EPA] National Institutes of Environmental Health Sciences [NIEHS] National Toxicology Program [NTP] U.S. Food and Drug Administration [FDA] Tox21 Assay Overview: Thyroid receptor (TR), a nuclear hormone receptor, plays an important role in development, proliferation, differentiation, metabolism, brain function, and cardiovascular system. […] To profile the Tox21 10K compound library in TR signaling, a cell-based GH3-TRE-Luc assay (GH3.TRE-Luc cell line, developed by the laboratory of Dr. Albertinka J. Murk, Wageningen University) was used to measure the inhibition of TR. GH3 (rat pituitary tumor) cells stably expressing a TR activity sensor consisting of two TR response elements and a luciferase reporter gene.
Tox21 Assay Protocol Summary: GH3.TRE-Luc cells were dispensed at 1500 cells/4 uL/well into 1536-well white solid bottom plates using a Multidrop Combi dispenser (Thermo Fisher Scientific Inc., Waltham, MA). After the assay plates were incubated at 37 C for 4 hours, 23 nL of library compound or DMSO controls was transferred to the assay plates by a pintool station (Kalypsys, San Diego, CA), followed by addition of 1 ul of T3 (1 nM, final concentration in the wells) to stimulate TR transactivation. The assay plates were incubated at 37 C for 23.5 h, and then 1 uL of CellTiter-Fluor reagent (Promega, Madision, WI) of measuring cytotoxicity was added to each well using a Bioraptr Flying Reagent Dispenser (FRD) workstation (Beckman Coulter, Indianapolis, IN, USA). The plates were incubated at 37 C and 5% CO2 for additional 30 min, and fluorescence intensity was measured by a ViewLux plate reader (PerkinElmer, Shelton, CT). For measuring luciferase reporter gene activity, 4 uL of ONE-Glo Luciferase Assay reagent (Promega) was added to each well using a Bioraptr FRD (Beckman Coulter), followed by 30 min incubation at room temperature. The luminescence intensity of plates was recorded by a ViewLux plate reader (PerkinElmer, Shelton, CT).
(In general: Quantitative high-throughput screening tests each substance at several concentrations.)
For the molecule `C=C1c2c(Cl)ccc(O)c2C(O)=C2C(=O)[C@]3(O)C(O)=C(C(N)=O)C(=O)[C@@H](N(C)C)[C@@H]3[C@@H](O)[C@H]12`, the Potency entry was “inactive”.

In the case of `CC(=O)N[C@@H]([C@@H](O)[C@H](O)[C@H](O)CO)[C@@H](O)CC(=O)C(=O)O`, the Potency result is “inactive”. `O=C(NNCS(=O)(=O)O)c1ccncc1`: the Potency entry was “inactive”. Consider `CCN(CC)CCCC(C)Nc1cc(/C=C/c2ccccc2Cl)nc2cc(Cl)ccc12` (stereo not given), for which the Potency is 29.8 µM (active).

On to `N#Cc1ccc2c(c1)N(CCCN1CCC(O)CC1)c1ccccc1S2`, for which the Potency was 21.1 µM (active). For the molecule `O=S(=O)(O)Oc1ccc(C(c2ccc(OS(=O)(=O)O)cc2)c2ccccn2)cc1`, the Potency result was “inactive”. Regarding `CC(=O)O[C@H]1C[C@@H]2CC[C@@H]3[C@H](CC[C@@]4(C)[C@H]3C[C@H](N3CC[N+](C)(C)CC3)[C@@H]4OC(C)=O)[C@@]2(C)C[C@@H]1N1CC[N+](C)(C)CC1`, the Potency entry was “inactive”. Consider `CC(C)(C)NCC(O)c1ccc(O)c(CO)n1` (stereo not given), for which the Potency result was “inactive”. `O=P(O)(O)OC(Cn1cncn1)(Cn1cncn1)c1ccc(F)cc1F`: the Potency result was “inactive”. For the molecule `CCCN(CC)C(CC)C(=O)Nc1c(C)cccc1C` (stereo not given), the Potency entry is “inactive”.

`CCC(Cc1c(I)cc(I)c(O)c1I)C(=O)O` (stereo not given): the Potency entry was “inactive”.

As for `C/C=C1\NC(=O)[C@H]2CSSCC/C=C/[C@H](CC(=O)N[C@H](C(C)C)C(=O)N2)OC(=O)C(C(C)C)NC1=O` (stereo not given in full), the Potency is 0.0168 µM (active).

With `CC(CN(C)C)CN1c2ccccc2Sc2ccc(C(F)(F)F)cc21` (stereo not given), the Potency was 13.3 µM (active). Take `CC(=O)N(CC(C)C(=O)O)c1c(I)cc(I)c(N)c1I` (stereo not given): the Potency result was “inactive”. Regarding `CC(=O)c1ccc2c(c1)N(CCCN1CCN(CCO)CC1)c1ccccc1S2`, the Potency was 13.3 µM (active). Consider `COC(=O)[C@H]1[C@H]2C[C@@H]3c4[nH]c5cc(OC)ccc5c4CCN3C[C@H]2C[C@H](OC)[C@@H]1OC`, for which the Potency entry was “inactive”.

Turning to `COc1ccc(/C=C/C(=O)OCCC(C)C)cc1`, the Potency entry was “inactive”. Take `CC(=O)O[C@H]1C(=O)[C@@]2(C)[C@H]([C@H](OC(=O)c3ccccc3)[C@]3(O)C[C@H](OC(=O)[C@H](O)[C@@H](NC(=O)c4ccccc4)c4ccccc4)C(C)=C1C3(C)C)[C@]1(OC(C)=O)CO[C@@H]1C[C@@H]2O`: the Potency was 0.133 µM (active). With `CCCCCCCC(=O)CC[C@@H]1[C@@H](C/C=C\CCCC(=O)OC(C)C)[C@@H](O)C[C@H]1O`, the Potency was 16.8 µM (active). Take `COC(=O)C1=C(C)NC(C)=C(C(=O)O[C@H]2CCN(Cc3ccccc3)C2)[C@H]1c1cccc([N+](=O)[O-])c1`: the Potency was 18.8 µM (active). Consider `COc1ccc2c(c1)N(C[C@H](C)CN(C)C)c1ccccc1S2`, for which the Potency is 10.1 µM (active).

Regarding `CN=C1C=CC(=C(c2ccc(N(C)C)cc2)c2ccc(N(C)C)cc2)C=C1`, the Potency was 2.37 µM (active). As for `CO/N=C(\C(=O)N[C@@H]1C(=O)N2C(C(=O)O)=CCS[C@H]12)c1csc(N)n1`, the entry is “inactive”. For `CN1CCC(CN2c3ccccc3Sc3ccccc32)C1` (stereo not given), the Potency is 11.9 µM (active). For `COC(=O)[C@H]1[C@H]2C[C@@H]3c4[nH]c5ccccc5c4CCN3C[C@H]2C[C@@H](OC(=O)c2cc(OC)c(OC)c(OC)c2)[C@@H]1OC`, the Potency is 2.11 µM (active) and 21.1 µM (active).

`CCN1C(=O)NC(c2ccccc2)C1=O` (stereo not given): the Potency result was “inactive”. For `CCOC(=O)Cc1cccc(-c2cc(CCCCCCc3ccc(O[C@H]4O[C@H](COC(C)=O)[C@@H](OC(C)=O)[C@H](OC(C)=O)[C@@H]4OC(C)=O)c(-c4cccc(CC(=O)OCC)c4)c3)ccc2O[C@H]2O[C@H](COC(C)=O)[C@@H](OC(C)=O)[C@H](OC(C)=O)[C@@H]2OC(C)=O)c1`, the Potency result is “inactive”. On to `C[C@H](CSC(=O)c1ccccc1)C(=O)N1C[C@@H](Sc2ccccc2)C[C@H]1C(=O)O`, for which the Potency result was “inactive”. The entry for `CCCC(=O)N1CCCN(c2nc(N)c3cc(OC)c(OC)cc3n2)CC1` is “inactive”; for `CCCc1nc(C(C)(C)O)c(C(=O)OCc2oc(=O)oc2C)n1Cc1ccc(-c2ccccc2-c2nn[nH]n2)cc1` it is “inactive”. `CC(=O)O[C@]1(C(C)=O)CC[C@H]2[C@@H]3CCC4=CC(=O)CC[C@]4(C)[C@@]3(F)[C@@H](O)C[C@@]21C`: the Potency result was “inactive”. Consider `CC(/C=C/C=C(\C)C(=O)O[C@@H]1O[C@H](CO[C@@H]2O[C@H](CO)[C@@H](O)[C@H](O)[C@H]2O)[C@@H](O)[C@H](O)[C@H]1O)=C\C=C\C=C(C)\C=C\C=C(/C)C(=O)O[C@@H]1O[C@H](CO[C@@H]2O[C@H](CO)[C@@H](O)[C@H](O)[C@H]2O)[C@@H](O)[C@H](O)[C@H]1O`, for which the Potency result is “inactive”. Take `O=C(O)C1=C(CSc2nnnn2CS(=O)(=O)O)CS[C@@H]2[C@H](NC(=O)[C@H](O)c3ccccc3)C(=O)N12`: the Potency result is “inactive”. As to `Cc1c(O)cc2c(c1C)O[C@](C)(CCC[C@H](C)CCC[C@H](C)CCCC(C)C)CC2`, the Potency entry is “inactive”. As for `CC(C)[C@H](N)C(=O)OCC(CO)OCn1cnc2c(=O)[nH]c(N)nc21` (stereo not given in full), the Potency result was “inactive”.

Turning to `CC1(C)S[C@@H]2[C@H](NC(=O)C3(N)CCCCC3)C(=O)N2[C@H]1C(=O)O`, the Potency entry was “inactive”.

`CC(=O)OC[C@H]1O[C@@H](O[C@H]2[C@H](O)[C@@H](OC(=O)c3ccccc3C(=O)O)[C@H](O)O[C@@H]2COC(C)=O)[C@H](O)[C@@H](OC(=O)c2ccccc2C(=O)O)[C@@H]1O`: the Potency entry was “inactive”. Turning to `O=[N+]([O-])O[C@@H]1CO[C@H]2[C@@H]1OC[C@@H]2O`, the Potency result is “inactive”. Consider `CCNC(=O)[C@@H]1CCCN1C(=O)[C@H](CCCN=C(N)N)NC(=O)[C@H](CC(C)C)NC(=O)[C@@H](Cc1c[nH]c2ccccc12)NC(=O)[C@H](Cc1ccc(O)cc1)NC(=O)[C@H](CO)NC(=O)[C@H](Cc1c[nH]c2ccccc12)NC(=O)[C@H](Cc1cnc[nH]1)NC(=O)[C@@H]1CCC(=O)N1`, for which the Potency was 1.33 µM (active). Turning to `O=C(OC[C@H]1O[C@](O)(COC(=O)c2cccnc2)[C@@H](OC(=O)c2cccnc2)[C@@H]1OC(=O)c1cccnc1)c1cccnc1`, the Potency result is “inactive”.
